According to PubChem BioAssay AID1159580 (chemical genetic matrix, 2015):
Where “and” joins values, the source holds several entries; their conditions need not be identical. Identical values can stand only once. Hit rate of the full screen: of about 5,500 compounds, about 2,000 (36%) were called active. About 18% were inconclusive and are not listed. Cut-off read from the data, not from the text of the source: active = normalized growth mostly below about 0.91 (no sharp cut-off); inconclusive = no clear call, values can overlap the other calls; inactive = mostly above about 0.92. The list shows a part of the results.

Experiment: chemical genetic growth profiling, strain panel (AID 1159580);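 note: tested at 20 µM; growth read once vehicle control cultures reached saturation at 30 °C; 1 = growth at the plate median or of vehicle wells; lower values mean less growth of the strain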
Conditions: S. cerevisiae deletion strains, growth OD

Measured: normalized growth

CC(=O)Nc1ccc(O)cc1
inactive: locus YAL021C, strain ccr4, active compounds read low 1.02 | locus YAL026C, strain drs2, active compounds read low 1.02 | locus YAL030W, strain snc1, active compounds read low 1.02 | locus YBL061C, strain skt5, active compounds read low 1.02 | locus YBR009C, strain hhf1, active compounds read low 1.01 | locus YBR021W, strain FUR4, active compounds read low 1.09 | locus YBR023C, strain chs3, active compounds read low 1.02 | locus YBR171W, strain sec66, active compounds read low 1.02 | locus YBR229C, strain ROT2, active compounds read low 0.985 | locus YBR231C, strain swc5, active compounds read low 1.02 | locus YBR279W, strain paf1, active compounds read low 1 | locus YCL011C, strain gbp2, active compounds read low 1.01 | locus YCL016C, strain dcc1, active compounds read low 1.01 | locus YCL029C, strain bik1, active compounds read low 0.979 | locus YCL069W, strain vba3, active compounds read low 1.01 | locus YCR088W, strain abp1, active compounds read low 1.01 | locus YDL005C, strain med2, active compounds read low 1.02 | locus YDL035C, strain GPR1, active compounds read low 0.984 | locus YDL040C, strain nat1, active compounds read low 1.01 | locus YDL074C, strain BRE1, active compounds read low 1.05 | locus YDL101C, strain DUN1, active compounds read low 1.01 | locus YDL134C, strain PPH21, active compounds read low 0.985 | locus YDL185W, strain tfp1, active compounds read low 0.935 | locus YDL192W, strain arf1, active compounds read low 0.981 | locus YDR001C, strain nth1, active compounds read low 1.02 | locus YDR069C, strain doa4, active compounds read low 1.02 | locus YDR101C, strain arx1, active compounds read low 0.988 | locus YDR137W, strain rgp1, active compounds read low 1.01 | locus YDR159W, strain sac3, active compounds read low 1.01 | locus YDR162C, strain NBP2, active compounds read low 0.951 | locus YDR195W, strain ref2 1.01 | locus YDR297W, strain sur2, active compounds read low 1.02 | locus YDR318W, strain mcm21, active compounds read low 0.973 | locus YDR334W, strain swr1, active compounds read low 1.02 | locus YDR335W, strain msn5, active compounds read low 1.01 | locus YDR388W, active compounds read low 0.988 | locus YDR392W, strain spt3, active compounds read low 0.993 | locus YDR502C, strain sam2, active compounds read low 1 | locus YEL003W, strain gim4, active compounds read low 1.03 | locus YEL037C, strain rad23, active compounds read low 1.02 | locus YEL061C, strain CIN8 (second series), active compounds read low 1.01 | locus YEL061C, strain CIN8, active compounds read low 0.971 | locus YER015W, strain faa2, active compounds read low 1 | locus YER016W, strain bim1, active compounds read low 0.987 | locus YER110C, active compounds read low 0.992 | locus YER111C, strain swi4, active compounds read low 1.01 | locus YER155C, strain BEM2 (second series), active compounds read low 1.02 | locus YER155C, strain BEM2, active compounds read low 0.978 | locus YER167W, strain BCK2, active compounds read low 0.991 | locus YFR010W, strain ubp6, active compounds read low 1.01 | locus YGL078C, strain dbp3, active compounds read low 0.936 | locus YGL086W, strain mad1, active compounds read low 0.987 | locus YGL167C, strain pmr1, active compounds read low 1.03 | locus YGL173C, strain kem1, active compounds read low 1.02 | locus YGL227W, strain vid30, active compounds read low 1.02 | locus YGL240W, strain doc1, active compounds read low 1.01 | locus YGL248W, strain PDE1, active compounds read low 0.982 | locus YGL253W, strain hxk2, active compounds read low 1.01 | locus YGR135W, strain pre9, active compounds read low 0.996 | locus YGR229C, strain SMI1, active compounds read low 0.972 | locus YGR252W, strain gcn5, active compounds read low 1.16 | locus YHR013C, strain ard1, active compounds read low 1.02 | locus YHR027C, strain rpn1, active compounds read low 1.01 | locus YHR030C, strain SLT2, active compounds read low 0.985 and 0.986 | locus YHR079C, strain IRE1 (second series), active compounds read low 0.987 | locus YHR079C, strain IRE1, active compounds read low 0.986 | locus YHR094C, strain hxt1, active compounds read low 0.979 | locus YHR129C, strain ARP1, active compounds read low 0.977 | locus YHR142W, strain chs7, active compounds read low 1.01 | locus YHR200W, strain rpn10, active compounds read low 0.983 | locus YIL066C, strain RNR3, active compounds read low 0.977 | locus YIL073C, strain SPO22, active compounds read low 1.04 | locus YIL125W, strain kgd1, active compounds read low 0.944 | locus YIR030C, strain dcg1, active compounds read low 0.977 | locus YJL092W, strain hpr5, active compounds read low 1 | locus YJL095W, strain BCK1 (second series), active compounds read low 1.02 | locus YJL095W, strain BCK1, active compounds read low 1 and 0.986 | locus YJL115W, strain asf1, active compounds read low 1.02 | locus YJL129C, strain trk1, active compounds read low 1.01 | locus YJL134W, strain LCB3, active compounds read low 0.981 | locus YJL154C, strain vps35, active compounds read low 1.01 | locus YJL164C, strain tpk1, active compounds read low 0.997 | locus YJL166W, strain qcr8, active compounds read low 1 | locus YJL168C, strain set2, active compounds read low 0.975 | locus YJL187C, strain SWE1 (second series), active compounds read low 1.01 | locus YJR043C, strain POL32, active compounds read low 0.978 | locus YJR066W, strain TOR1, active compounds read low 0.99
